Key:
Assay type in all cases: functional
[1] = molecular target: Solute carrier family 2, facilitated glucose transporter member 1 (Homo sapiens) (UniProt P11166); experiment: ST_JUDE_LEISH: Cytotoxicity at 2uM final concentration against transgenic Leishmania Mexicana promastigotes LmGLUT1 that are glucose transport deficient and complemented with the human glucose transporter GLUT1. Activity is measured by DNA content using SYBR green in vitro
[2] = molecular target: Hexose transporter 1 (Plasmodium falciparum) (UniProt O97467); experiment: ST_JUDE_LEISH: Cytotoxicity at 2uM final concentration against transgenic Leishmania Mexicana promastigotes LmPfHT that are glucose transport deficient and complemented with the Plasmodium falciparum hexose transporter. Activity is measured by DNA content using SYBR green in vitro
[3] = molecular target: Glucose transporter (Leishmania mexicana) (UniProt O61059); experiment: ST_JUDE_LEISH: Cytotoxicity at 2uM final concentration against transgenic Leishmania Mexicana promastigotes LmGT2 that are glucose transport deficient and complemented with the L. Mexicana glucose transporter 2. Activity is measured by DNA content using SYBR green in vitro

Chain of Solute carrier family 2, facilitated glucose transporter member 1 (Homo sapiens) (P11166 whole entry): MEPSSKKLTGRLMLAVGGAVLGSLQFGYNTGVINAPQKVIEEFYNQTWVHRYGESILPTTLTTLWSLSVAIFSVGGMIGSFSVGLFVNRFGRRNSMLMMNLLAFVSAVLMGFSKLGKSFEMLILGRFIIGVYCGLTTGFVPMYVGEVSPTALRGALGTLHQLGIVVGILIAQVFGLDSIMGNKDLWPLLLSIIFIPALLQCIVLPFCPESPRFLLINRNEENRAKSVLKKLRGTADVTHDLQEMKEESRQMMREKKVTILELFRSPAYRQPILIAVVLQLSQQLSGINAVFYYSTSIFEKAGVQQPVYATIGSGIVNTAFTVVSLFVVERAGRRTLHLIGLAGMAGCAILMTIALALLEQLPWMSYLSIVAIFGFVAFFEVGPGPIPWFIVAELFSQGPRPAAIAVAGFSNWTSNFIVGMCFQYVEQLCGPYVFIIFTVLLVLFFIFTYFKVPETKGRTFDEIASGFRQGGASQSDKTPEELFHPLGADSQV

Structure (SMILES)	inhibition [1]	inhibition [2]	inhibition [3]
O=C(Nc1cccc(CN2CCN(C(=O)c3cccs3)CC2)c1)c1cccs1	2.53%	2.59%	2.26%
O=C(CCc1c[nH]cn1)Nc1cccc(-c2ccc(-c3nc4cc(F)ccc4[nH]3)cc2)c1	16.3%	13.1%	16.6%
CCCN1CCN(CCCNc2c3ccccc3nc3ccccc23)CC1	73.1%	78.2%	65.1%
CN(C)CCOc1ccnc2ccc(NC(=O)Cc3ccc(-c4ccncc4)c4ccccc34)cc12	1.07%	-0.32%	7.74%
CCCCCCc1cc(Oc2c(I)cc(C[C@H](N)C(=O)O)cc2I)ccc1O	0.33%	1.79%	-0.38%
COc1cc(NC(=O)N2CCOC(CCN3CCC(c4ccccc4)CC3)(c3ccc(Cl)c(Cl)c3)C2)cc(OC)c1 (centres undefined)	0.76%	1.73%	-1.37%
NC1CCN(c2nc(NCCc3ccc(O)cc3)nc(NCc3ccccc3-c3ccc(C(F)(F)F)cc3)n2)CC1	4.18%	3.01%	2.19%
CN1CCCN(Cc2cccc(-c3ccc(NS(=O)(=O)c4cccc5cccnc45)cc3)c2)CC1	1.84%	1.21%	-3.11%
CC(=O)Nc1ccc(C(=O)Nc2cccc(-c3cccc(-c4nc5cc(C(F)(F)F)ccc5[nH]4)c3)c2)cn1	-0.64%	-2.32%	-1.64%
N=C(NCCCCC1CCCCC1)c1cccc(C(=N)NCCCCC2CCCCC2)n1	0.33%	0.98%	0.14%
COc1cc(Nc2nccc(Nc3ccc4c(C)n[nH]c4c3)n2)cc2ccccc12	5.04%	2.79%	-0.29%
COc1ccc2[nH]c(C(=O)Nc3ccc4[nH]c(-c5ccccc5)nc4c3)cc2c1	4.44%	2.1%	0.82%
O=C(Cc1cccc(Cl)c1)N1CCc2cc3nccc(N4CCN5CCC[C@H]5C4)c3cc21	3.68%	2.69%	4.38%
Clc1ccc(-c2csc3ncnc(Cl)c23)cc1	4.6%	0.54%	4.02%
CC(=O)N1Cc2ccccc2C1=O	2.88%	3.51%	2.11%
CC(C)c1ccc2c(c1)c(SC(C)(C)C)c(CC(C)(C)C#N)n2Cc1ccc(Cl)cc1	3.18%	0.69%	-0.23%
O=C(/C=C/c1ccc(-c2ccccc2)cc1)NCCCCCN1CCC(c2c[nH]c3ccccc23)CC1	0.3%	4.35%	-1.76%

Structure (SMILES)	inhibition [1]	inhibition [2]	inhibition [3]
O=C(c1ccco1)c1cn(CCOc2ccccc2)c2ccccc12	1.36%	1.5%	-0.07%
COc1cc(F)c2ncc(Cl)c(C(O)CN3CCC(NC(=O)c4ccc5c(c4)NC(=O)CS5)CC3)c2c1 (centres undefined)	8.37%	7.69%	4.11%
Cc1nn(CC(O)Cn2c3ccc(Br)cc3c3cc(Br)ccc32)c(C)c1Br (centres undefined)	-0.46%	-3.23%	-0.3%
N#Cc1ccc(-c2ccc(C(=O)NCCCCN3CCC(c4ccc5c(c4OCC(N)=O)CCCC5)CC3)cc2)cc1	1.23%	0.2%	1.1%
COc1cc(C(C)C)ccc1N1CCN(CCCCNC(=O)c2ccc(NC(=O)c3ccc(Cl)cc3)cc2)CC1	4.1%	1.59%	2.26%
COc1ccccc1CCNc1nccc(N[C@@H](Cc2ccccc2)C(=O)NCc2cccs2)n1	1.78%	1.77%	-0.08%
CCSc1nnc(C2CCCN(CC(=O)Nc3cc(C(F)(F)F)ccc3Cl)C2)n1CC (centres undefined)	8.8%	8.79%	8.67%
CC(C)(CNC(=O)C1CCN(CC2CCCCC2)CC1)c1nc(-c2ccc(Cl)c(O)c2)c(-c2ccncc2)[nH]1	1.84%	0.23%	2.71%
CCN(CCO)Cc1ccc(-c2ccc(NS(=O)(=O)c3cccc4cccnc34)cc2)cc1	89.5%	95.5%	92.4%
FC(F)(F)c1cc(Nc2ncnc3ccc(Br)cc23)ccc1OCc1ccccc1	6.39%	3.97%	3.84%
CN(C)CCNCc1cccc(-c2ccc3c(Nc4ccc(F)cc4Cl)ccnc3c2)c1	3.59%	3.29%	5.03%
Cc1cc(O)c2c(c1)OC(C)(C)C=C2C1=CCN(Cc2ccccc2)CC1	5.82%	6.87%	5.88%
O=C(Nc1ccc(Cn2ncc(N3CCCNCC3)c(Cl)c2=O)cc1)Nc1ccc(SC(F)(F)F)cc1	3.57%	10.1%	-1.22%
COc1ccccc1-c1cccc(-c2cccc(NC(=O)c3ccc([N+](=O)[O-])o3)c2)n1	11.2%	16.8%	9.06%
CN1C(=O)C(=O)N(CCCCCONC(=N)N)C1=S	9.86%	6.2%	9.97%
O=C(/C=C/c1ccc(Cl)c(Cl)c1)NCCCCCN1CCC(NC(=O)NC2CCCCCC2)CC1	-0.58%	1.53%	0%
